Results as given in PubChem BioAssay.
Activity calls are given as the source filed them.

Experiments:
[1] = E. coli DRC41 culture turbidity changes, primary screen, E. coli filamentation inducer project, strain DRC41, OD650, 48 h (AID 1152);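 further: E. coli MC1000 strain DRC41 lacking acrAB efflux pump and sulA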; settings: E. coli DRC41 (acrAB sulA), higher = more signal, called active from +8 up or from −8 down
[2] = small-molecule binders of probe aLefty1, primary screen, biochemical, small-molecule microarray, 635/667 nm fluorescence (AID 1153); settings: higher = more signal;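 further: score merges spot fluorescence with signal-to-noise ratio from the scanned slide images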
[3] = PSAC antagonists in infected red cells, primary screen, cell-based, P. falciparum Indochina, OD700, 1 h (AID 1154); settings: P. falciparum Indochina infected RBC osmotic lysis, higher = more signal, called active from +8 up or from −8 down
[4] = PSAC antagonists in infected red cells, primary screen, cell-based, P. falciparum Indochina, OD700, 2 h (AID 1155);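 further: lysis reports solute entry through the parasite surface anion channel PSAC; channel blockers reduce lysis of infected cells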; settings: P. falciparum Indochina infected erythrocytes, osmotic lysis OD700; higher = more signal, called active from +8 up or from −8 down
[5] = osmotic lysis modulators in infected erythrocytes, primary screen, PSAC antagonist project, cell-based, P. falciparum Indochina, OD700, 3 h (AID 1156); settings: higher = more signal, called active from +8 up or from −8 down
[6] = PSAC antagonists in infected red cells, primary screen, cell-based, P. falciparum Indochina, OD700, 18 h (AID 1157); settings: P. falciparum Indochina infected erythrocytes, osmotic lysis OD700, 18 h; higher = more signal, called active from +8 up or from −8 down
[7] = modulators of S6 phosphorylation in cells, primary screen, cell-based, A549, cytoblot, luminescence, serum-stimulated (AID 1158); settings: A549 phospho-S6 cytoblot, 5 h, higher = more signal;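 further: serum-stimulated A549 lung adenocarcinoma cells; signal is phosphorylated S6 detected by cytoblot immunostaining with HRP secondary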
[8] = molecular target: NADPH oxidase 2 (Homo sapiens) (UniProt P04839); test: NOX2-dependent H2O2 signal modulators, primary screen, NOX inhibitor project, cell-based, HEK293-NOX2, PMA-stimulated, Amplex Red fluorescence (AID 1159); settings: 45 min, higher = more signal, called active from +8 up or from −8 down; further: test concentration not given here
[9] = molecular target: NADPH oxidase 4 (Homo sapiens) (UniProt Q9NPH5); test: NOX4-dependent H2O2 signal modulators, primary screen, NOX inhibitor project, cell-based, HEK293-NOX4, tetracycline-induced, Amplex Red fluorescence (AID 1160); settings: 45 min, higher = more signal, called active from +8 up or from −8 down
[10] = molecular target: NADPH oxidase 5 (Homo sapiens) (UniProt Q96PH1); test: NOX5-dependent H2O2 signal modulators, primary screen, NOX inhibitor project, cell-based, HEK293-NOX5, Amplex Red fluorescence (AID 1161); settings: HEK293-NOX5, ionomycin, 45 min, higher = more signal
Chain of NADPH oxidase 5 (Homo sapiens) (Q96PH1 whole entry, looked up): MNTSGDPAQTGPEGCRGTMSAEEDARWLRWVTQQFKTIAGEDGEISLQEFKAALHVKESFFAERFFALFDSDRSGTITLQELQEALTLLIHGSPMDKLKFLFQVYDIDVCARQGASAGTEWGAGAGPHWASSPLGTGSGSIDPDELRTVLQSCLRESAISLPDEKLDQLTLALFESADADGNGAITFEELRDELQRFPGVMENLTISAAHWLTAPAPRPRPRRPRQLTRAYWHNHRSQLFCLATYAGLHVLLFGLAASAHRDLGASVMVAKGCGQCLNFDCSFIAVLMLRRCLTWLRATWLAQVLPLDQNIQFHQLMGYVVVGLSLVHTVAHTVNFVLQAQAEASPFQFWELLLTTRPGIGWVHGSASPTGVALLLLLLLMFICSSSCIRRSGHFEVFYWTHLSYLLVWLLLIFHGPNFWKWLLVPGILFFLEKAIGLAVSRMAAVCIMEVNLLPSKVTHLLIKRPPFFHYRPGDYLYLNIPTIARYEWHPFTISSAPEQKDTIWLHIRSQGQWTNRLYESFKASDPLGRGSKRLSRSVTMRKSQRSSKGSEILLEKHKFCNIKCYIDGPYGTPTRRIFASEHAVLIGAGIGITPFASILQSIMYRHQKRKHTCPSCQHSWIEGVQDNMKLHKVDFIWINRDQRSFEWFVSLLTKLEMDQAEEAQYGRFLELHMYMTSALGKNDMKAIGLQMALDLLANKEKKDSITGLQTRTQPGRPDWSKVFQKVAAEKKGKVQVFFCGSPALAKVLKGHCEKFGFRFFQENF

Chain of NADPH oxidase 4 (Homo sapiens) (Q9NPH5 whole entry, looked up): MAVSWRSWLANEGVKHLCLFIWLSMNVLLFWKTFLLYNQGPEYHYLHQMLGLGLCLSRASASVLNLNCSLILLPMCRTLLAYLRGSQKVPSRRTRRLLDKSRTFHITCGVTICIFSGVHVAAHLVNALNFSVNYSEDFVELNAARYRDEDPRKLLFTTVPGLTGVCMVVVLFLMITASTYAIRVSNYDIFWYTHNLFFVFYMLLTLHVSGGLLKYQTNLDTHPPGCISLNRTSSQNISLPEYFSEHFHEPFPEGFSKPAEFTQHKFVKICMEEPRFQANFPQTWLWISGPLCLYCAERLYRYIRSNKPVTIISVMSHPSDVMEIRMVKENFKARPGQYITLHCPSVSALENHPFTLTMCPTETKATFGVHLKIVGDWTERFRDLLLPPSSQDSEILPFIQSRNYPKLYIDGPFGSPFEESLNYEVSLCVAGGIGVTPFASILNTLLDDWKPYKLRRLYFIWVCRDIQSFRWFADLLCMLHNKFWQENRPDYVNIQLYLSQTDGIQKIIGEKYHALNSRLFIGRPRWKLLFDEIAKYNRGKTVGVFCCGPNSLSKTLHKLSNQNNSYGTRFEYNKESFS
Chain of NADPH oxidase 2 (Homo sapiens) (P04839 whole entry, looked up): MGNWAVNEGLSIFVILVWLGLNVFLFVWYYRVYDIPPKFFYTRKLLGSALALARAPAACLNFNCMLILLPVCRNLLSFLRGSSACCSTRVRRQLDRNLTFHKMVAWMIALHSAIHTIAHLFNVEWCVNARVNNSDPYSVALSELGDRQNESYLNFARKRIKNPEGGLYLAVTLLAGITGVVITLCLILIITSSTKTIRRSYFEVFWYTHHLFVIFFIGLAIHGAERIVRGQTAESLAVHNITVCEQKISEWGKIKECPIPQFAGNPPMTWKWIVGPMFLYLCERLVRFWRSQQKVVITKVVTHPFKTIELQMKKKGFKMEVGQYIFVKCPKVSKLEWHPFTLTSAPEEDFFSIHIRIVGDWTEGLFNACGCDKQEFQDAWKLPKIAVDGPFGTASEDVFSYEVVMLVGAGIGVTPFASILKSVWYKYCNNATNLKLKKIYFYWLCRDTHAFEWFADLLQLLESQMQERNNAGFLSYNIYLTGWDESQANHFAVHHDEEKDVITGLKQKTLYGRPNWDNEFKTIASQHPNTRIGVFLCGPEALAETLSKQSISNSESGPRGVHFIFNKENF

SMILES	z-score [1]	composite z-score [2]	z-score [3]	z-score [4]	z-score [5]	z-score [6]	z-score [7]	z-score [8]	z-score [9]	z-score [10]
COc1ccc(O[C@H]2C=C[C@@H](c3ccccc3)O[C@@H]2COC(=O)CCC(C)=NOC[C@@H](O)[C@H]2O[C@@H]3OC(C)(C)O[C@@H]3[C@H]2O)cc1	-1.89 (inactive)	0.0004	4.09 (inactive)	1.12 (inactive)	1.11 (inactive)	0.662 (inactive)	0.332	-1.42 (inactive)	0.0675 (inactive)	-1.42
CC(CCN1CCc2nc(-c3ccccc3)c(-c3ccccc3)cc2C1)=NOC[C@@H](O)[C@H]1O[C@@H]2OC(C)(C)O[C@@H]2[C@H]1O	0.784 (inactive)	-0.0099	1.47 (inactive)	0.239 (inactive)	0.318 (inactive)	0.244 (inactive)	-0.0979	-5.63 (inactive)	-1.69 (inactive)	-4.61
C=CC[C@@H]1C=C[C@H](ON=C[C@@H](C)[C@H](OCc2ccccc2)C(C)C)[C@@H](CO)O1	-0.144 (inactive)	-0.193	1.64 (inactive)	0.0178 (inactive)	-0.667 (inactive)	0.197 (inactive)	-0.544	-0.55 (inactive)	-0.301 (inactive)	-1.48
CC(C)(C)N1C(=O)[C@H]2[C@H]3[C@H](O)[C@H](O)CC(=O)[C@@H]3CC[C@H]2C1=O	-0.767 (inactive)	-0.147	0.126 (inactive)	0.0976 (inactive)	-1.24 (inactive)	-0.0131 (inactive)	0.413	-3.23 (inactive)	0.0825 (inactive)	0.309
CC(C)CON=C1C[C@@H](O)[C@@H](O)[C@@H]2[C@@H]3C(=O)N(Cc4ccc5c(c4)OCO5)C(=O)[C@@H]3CC[C@H]12	-0.135 (inactive)	-0.198	1.22 (inactive)	0.32 (inactive)	0.337 (inactive)	0.108 (inactive)	-0.27	-0.378 (inactive)	1.02 (inactive)	-0.146
CCOC(=O)[C@H](Cc1ccccc1)NC(=O)CCC1CC(OC(=O)NCCc2ccc(F)cc2)CC2(CCCC(COC(=O)NCC3CCCCC3)O2)O1 (stereo not given in full)	1.08 (inactive)	-0.0536	-0.0955 (inactive)	0.672 (inactive)	0.753 (inactive)	0.416 (inactive)	0.681	0.102 (inactive)	1.12 (inactive)	0.0102
CCOC(=O)[C@H](Cc1ccccc1)NC(=O)CCC1CC(OC(=O)NCCc2ccc(F)cc2)CC2(CCCC(COC(=O)NCCc3ccc(Cl)cc3)O2)O1 (stereo not given in full)	0.0991 (inactive)	-0.0244	1.13 (inactive)	-0.525 (inactive)	0.056 (inactive)	0.126 (inactive)	0.406	0.526 (inactive)	0.311 (inactive)	1.13
COC(=O)[C@@H]1CC[C@H](C)[C@@H](c2ccc(C)cc2)N1C(=O)c1ccc(C=NO[C@H](C)c2cn([C@@H]3COC[C@H]3O)nn2)cc1	0.153 (inactive)	0.109	22.6 (active)	3.19 (inactive)	0.615 (inactive)	1.52 (inactive)	-0.477	-0.166 (inactive)	0.124 (inactive)	0.196
O=C1[C@H]2[C@H]3[C@H](O)[C@H](O)CC(=NOCc4ccccc4)[C@H]3CC[C@H]2C(=O)N1Cc1ccc2c(c1)OCO2	-1.06 (inactive)	-0.147	19.4 (active)	2.12 (inactive)	0.686 (inactive)	0.599 (inactive)	-0.702	0.414 (inactive)	-0.0657 (inactive)	-2.61
CC(C)=CCCC(C)=CCON=C1C[C@@H](O)[C@@H](O)[C@@H]2[C@@H]3C(=O)N(C4CCCCC4)C(=O)[C@@H]3CC[C@@H]12	-0.734 (inactive)	-0.147	2.18 (inactive)	0.677 (inactive)	-0.25 (inactive)	0.525 (inactive)	-0.367	0.606 (inactive)	0.435 (inactive)	-0.18
CO[C@H]1COC(=O)[C@H](C)NC(=O)[C@@H](C)COC(=O)[C@H]2CCCN2C(=O)CC=C[C@H]1C	-0.0911 (inactive)	-0.194	0.551 (inactive)	0.453 (inactive)	0.603 (inactive)	0.293 (inactive)	0.203	-0.752 (inactive)	0.0917 (inactive)	0.363
CCOC(=O)[C@H](CC(C)C)NC(=O)CCC1CC(OC(=O)NCc2cccc3ccccc23)CC2(CCCC(COC(=O)NCCCN3CCCC3=O)O2)O1 (stereo not given in full)	0.261 (inactive)	-0.177	0.51 (inactive)	0.936 (inactive)	0.662 (inactive)	0.295 (inactive)	0.285	1.51 (inactive)	0.133 (inactive)	-0.877
CCOC(=O)[C@H](CC(C)C)NC(=O)CCC1CC(OC(=O)NCCc2ccc(F)cc2)CC2(CCCC(COC(=O)NCC3CCCCC3)O2)O1 (stereo not given in full)	-1.12 (inactive)	-0.169	2.04 (inactive)	0.132 (inactive)	0.107 (inactive)	-0.341 (inactive)	0.673	-0.202 (inactive)	0.728 (inactive)	0.123
